# Reference: PubChem BioAssay (NCI)
# About 83,000 compounds went through this panel and 20% of them were active in at least one assay; those are over-represented in the sample as a whole.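 For each line, cells grew in 96-well plates with the test compound present at a single concentration for 48 hours.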 Active and inactive are the calls of the source. How the source made its calls: active means growth percent below 10; inactive means the rest.
# Tested on: TK-10 renal
# Test: NCI-60 one-dose screen, 48 h (100 = growth as untreated, 0 = no growth, -100 = all killed)
# Details: 10 µM unless noted
row,SMILES,growth
1,COc1cc(NC(=O)c2cccc(-c3cc(=O)c4c(OC)c(OC)c(OC)cc4o3)c2)cc(OC)c1OC,69.4% (inactive)
2,COc1ccc(NC(=O)c2cccc(-c3cc(=O)c4c(O)c(OC)c(OC)cc4o3)c2)cc1,105% (inactive)
3,O=C1NN(C(=O)c2ccc(O)cc2)C(c2ccccc2)=N/C1=C\c1cn(-c2ccccc2)nc1-c1ccccc1,84.7% (inactive)
4,CO[C@H]1/C=C/O[C@@]2(C)Oc3c(C)c(O)c4c(c3C2=O)C(=O)C(/C=N/N(c2ccccc2)c2ccccc2)=C(NC(=O)/C(C)=C\C=C\[C@H](C)[C@H](O)[C@@H](C)[C@@H](O)[C@@H](C)[C@H](OC(C)=O)[C@@H]1C)C4=O,-1.72% (active)
5,C[C@@H]1C(=O)N(C[C@H](Cc2ccccc2)N(Cc2ccccc2)Cc2ccccc2)[C@]1(Cc1ccccc1)C(=O)OC(C)(C)C,50.5% (inactive)
6,COc1cc(/C=C/C(=O)c2cccc(-n3cc(-c4ccc(Cl)cc4)[nH]c3=O)c2)cc(OC)c1OC,91.7% (inactive)
7,COc1cc(-c2ccc(N=Nc3c(O)c(C(=O)Nc4ccccc4OC)cc4ccccc34)c(OC)c2)ccc1N=Nc1c(O)c(C(=O)Nc2ccccc2OC)cc2ccccc12,110% (inactive)
8,CC/C=C/[C@@H]1C=C[C@@H]2CCC[C@H]2[C@@H]1CC[C@H](O)[C@H](C)N,8.1% (active)
9,C=C(Cl)COC(=O)C(C)(C)O,89.5% (inactive)
10,O=C1Nc2ccccc2SC1C1SC(=S)N(Cc2ccccc2)C1=O (stereo unspecified),21.8% (inactive)
11,COc1ccc(OC)c(Nc2nc3nonc3nc2Nc2cc(OC)ccc2OC)c1,36.1% (inactive)
